According to PubChem BioAssay (NCI):
The panel holds about 79,000 compounds, 15% with a hit somewhere; the sample as a whole holds those more often. Activity calls are given as the source filed them. Rule as the data show it: active = growth inhibition above about 70%; inactive = the rest.

Legend:
[1] = NCI Yeast Anticancer Drug Screen. Data for the mlh1 strain (AID 171);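 also: 0% = growth of vehicle-treated control cultures of the same strain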; conditions: S. cerevisiae mlh1 strain growth inhibition, hits give high values
Summary of the method: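 Test agents were incubated with yeast bearing a defined DNA damage repair or cell cycle control alteration; values are growth inhibition normalised to vehicle-treated cultures.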

[2] = NCI Yeast Anticancer Drug Screen. Data for the sgs1 strain (AID 173);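 also: 0% = growth of vehicle-only control cultures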; conditions: S. cerevisiae sgs1 mutant, hits give high values
Summary of the method: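 Strain with an altered DNA repair or cell cycle pathway exposed to compound. Growth then measured. Value = inhibition versus vehicle control.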

[3] = NCI Yeast Anticancer Drug Screen. Data for the mlh1 rad18 strain (AID 175); conditions: S. cerevisiae mlh1 rad18 strain growth inhibition, hits give high values
Summary of the method: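 A repair-deficient yeast strain is exposed to test compound, and growth is scored relative to vehicle-treated controls.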

[4] = NCI Yeast Anticancer Drug Screen. Data for the rad18 strain (AID 177); conditions: S. cerevisiae rad18 mutant growth inhibition, hits give high values
Summary of the method: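 DNA-repair-defective yeast; compound treatment; growth inhibition scored against vehicle.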

[5] = NCI Yeast Anticancer Drug Screen. Data for the rad52 strain (AID 147);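 also: 0% = growth of vehicle-treated control cultures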; conditions: S. cerevisiae rad52 mutant growth inhibition, hits give high values
Summary of the method: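 Growth of repair-deficient yeast cells was compared between compound-treated and vehicle-treated cultures to give percent inhibition.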

[6] = NCI Yeast Anticancer Drug Screen. Data for the wt1 strain (AID 149);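 also: 0% = growth of vehicle-treated wt1 cultures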; conditions: S. cerevisiae wt1 strain (SPY 50644) growth inhibition, hits give high values
Summary of the method: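 Using yeast strain wt1, compound-induced growth inhibition was determined against vehicle-treated cultures.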

[7] = NCI Yeast Anticancer Drug Screen. Data for the rad50EPP+ strain (AID 151);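 also: 0% = growth of vehicle-treated control cultures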; conditions: S. cerevisiae rad50 mutant strain, hits give high values
Summary of the method: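 Measured: growth inhibition of rad50EPP+ yeast. Reference: vehicle-treated controls. Screen uses strains with defined genetic alterations in DNA damage repair or cell cycle control.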

[8] = NCI Yeast Anticancer Drug Screen. Data for the rad50 strain (AID 155);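 also: 0% = growth of vehicle-only cultures of the same strain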; conditions: S. cerevisiae rad50 strain growth inhibition, hits give high values
Summary of the method: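 Relative growth inhibition (compound vs vehicle) was measured in yeast with a defined repair-gene alteration.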

[9] = NCI Yeast Anticancer Drug Screen. Data for the mec2-1 strain (AID 157); conditions: S. cerevisiae mec2-1 strain, hits give high values
Summary of the method: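 Compounds were applied to mec2-1 yeast cells. Their growth was then compared with that of vehicle-treated cultures to give growth inhibition.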

[10] = NCI Yeast Anticancer Drug Screen. Data for the sgs1 mgt1 strain (AID 161);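 also: 0% = growth of cultures given vehicle only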; conditions: S. cerevisiae sgs1 mgt1 strain, hits give high values
Summary of the method: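 Percent growth inhibition was derived by comparing compound-exposed mutant yeast with vehicle-exposed cultures. The strain carries alterations in DNA damage repair.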

[11] = NCI Yeast Anticancer Drug Screen. Data for the CLN2oe strain (AID 163);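 also: 0% = growth of vehicle-only control cultures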; conditions: S. cerevisiae CLN2oe strain, hits give high values
Summary of the method: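 Cells of an engineered yeast line with disturbed cell-cycle regulation are treated with compound. Inhibition of growth is then calculated relative to the vehicle-treated reference.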

[12] = NCI Yeast Anticancer Drug Screen. Data for the cln2 rad14 strain (AID 165);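 also: 0% = growth equal to vehicle treated cultures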; conditions: S. cerevisiae cln2 rad14 strain, hits give high values
Summary of the method: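 Strain: cln2 rad14 yeast, altered in cell cycle control and DNA damage repair. Read-out: growth inhibition vs vehicle.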

[13] = NCI Yeast Anticancer Drug Screen. Data for the bub3 strain (AID 167); conditions: S. cerevisiae bub3 mutant strain, hits give high values
Summary of the method: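 Screening used yeast with an engineered genetic alteration affecting cell cycle control. Compound-exposed cultures were compared with vehicle cultures, and reduced growth was taken as inhibition.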

[14] = NCI Yeast Anticancer Drug Screen. Data for the wt2 strain (AID 169);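 also: 0% = growth of vehicle-treated yeast cultures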; conditions: S. cerevisiae wt2 strain growth inhibition, hits give high values
Summary of the method: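 Growth of compound-treated yeast is measured and expressed as inhibition relative to vehicle-only controls.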

[15] = NCI Yeast Anticancer Drug Screen. Data for the rad14 strain (AID 159);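 also: 0% = growth of vehicle-treated control cultures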; conditions: S. cerevisiae rad14 strain growth inhibition, hits give high values
Summary of the method: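 Screen for anticancer potential: a yeast strain altered in DNA damage repair is grown with compound, and reduced growth is quantified against vehicle controls.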

[16] = at 5.0 µM (retest, dose inferred, filed as 0.5)
[17] = at 50.0 µM (retest, dose inferred, filed as 5.0)

Measured: growth inhibition

NC(=O)NC1C(c2ccccc2)=C1c1ccccc1
active: [2]; at 100.0 µM 84%
inactive: [1]; at 1.2 µM -7% | [1]; at 3.7 µM -4% | [1]; at 11.0 µM 14% | [1]; at 33.0 µM 17% | [1]; at 100.0 µM 51% | [2]; at 1.2 µM 8% | [2]; at 3.7 µM 5% | [2]; at 11.0 µM 44% | [2]; at 33.0 µM 56% | [3]; [16] -104% | [3]; [17] -38% | [3]; at 50.0 µM 44.7% | [4]; at 1.2 µM -7% | [4]; at 3.7 µM 3% | [4]; at 11.0 µM 34% | [4]; at 33.0 µM 38% | [4]; at 100.0 µM 38%

O=[N+]([O-])c1ccc(/C=C\c2ccc3c(c2)OCO3)c([N+](=O)[O-])c1
active: [5]; at 100.0 µM 83% | [7]; at 33.0 µM 84% | [7]; at 100.0 µM 78% | [8]; [17] 92% | [8]; at 50.0 µM 85.2% | [8]; at 100.0 µM 85% | [9]; [17] 97% | [9]; at 50.0 µM 83% | [9]; at 100.0 µM 80% | [10]; [17] 88% | [10]; at 50.0 µM 78.6% | [12]; [17] 76% | [13]; [17] 93% | [13]; at 50.0 µM 99% | [2]; at 100.0 µM 79% | [3]; [17] 96%
inactive: [5]; at 1.2 µM 3% | [5]; at 3.7 µM 12% | [5]; at 11.0 µM 26% | [5]; at 33.0 µM 54% | [6]; at 1.2 µM -2% | [6]; at 3.7 µM -2% | [6]; at 11.0 µM 2% | [6]; at 33.0 µM 6% | [6]; at 100.0 µM 35% | [7]; at 1.2 µM 12% | [7]; at 3.7 µM 30% | [7]; at 11.0 µM 69% | [8]; at 1.2 µM 3% | [8]; at 3.7 µM 15% | [8]; [16] 33% | [8]; at 11.0 µM 29% | [8]; at 33.0 µM 54% | [9]; at 1.2 µM -3% | [9]; at 3.7 µM -3% | [9]; [16] 9% | [9]; at 11.0 µM 3% | [9]; at 33.0 µM 20% | [10]; [16] 11% | [11]; at 1.2 µM -2% | [11]; at 3.7 µM -3% | [11]; at 11.0 µM 7% | [11]; at 33.0 µM 16% | [11]; at 100.0 µM 25% | [12]; [16] 2% | [12]; at 50.0 µM 25.2% | [13]; at 1.2 µM -7% | [13]; at 3.7 µM -7% | [13]; [16] 2% | [13]; at 11.0 µM -5% | [13]; at 33.0 µM 28% | [13]; at 100.0 µM 68% | [14]; at 1.2 µM -2% | [14]; at 3.7 µM -3% | [14]; at 11.0 µM -1% | [14]; at 33.0 µM 8% | [14]; at 100.0 µM 66% | [1]; at 1.2 µM -1% | [1]; at 3.7 µM 1% | [1]; at 11.0 µM 7% | [1]; at 33.0 µM 16% | [1]; at 100.0 µM 63% | [2]; at 1.2 µM -2% | [2]; at 3.7 µM 1% | [2]; at 11.0 µM 9% | [2]; at 33.0 µM 19% | [3]; [16] 12% | [3]; at 50.0 µM 65.7% | [4]; at 1.2 µM -1% | [4]; at 3.7 µM 6% | [4]; at 11.0 µM 11% | [4]; at 33.0 µM 27% | [4]; at 100.0 µM 64%

O=C(Nn1c(-c2ccccc2)nc2ccccc2c1=O)c1ccc(CS)cc1
active: [5]; at 100.0 µM 98% | [6]; at 100.0 µM 98% | [7]; at 100.0 µM 76% | [8]; at 50.0 µM 79.2% | [8]; at 100.0 µM 98% | [9]; at 100.0 µM 97% | [15]; at 100.0 µM 97% | [11]; at 100.0 µM 97% | [13]; [17] 81% | [13]; at 100.0 µM 98% | [14]; at 100.0 µM 98% | [3]; [17] 74% | [4]; at 100.0 µM 98%
inactive: [5]; at 1.2 µM 5% | [5]; at 3.7 µM 20% | [5]; at 11.0 µM 12% | [5]; at 33.0 µM 53% | [6]; at 1.2 µM -4% | [6]; at 3.7 µM -6% | [6]; at 11.0 µM -1% | [6]; at 33.0 µM 23% | [7]; at 1.2 µM -2% | [7]; at 3.7 µM 6% | [7]; at 11.0 µM 5% | [7]; at 33.0 µM 31% | [8]; at 1.2 µM -5% | [8]; at 3.7 µM 2% | [8]; [16] -35% | [8]; at 11.0 µM 8% | [8]; at 33.0 µM 47% | [8]; [17] 10% | [9]; at 1.2 µM -4% | [9]; at 3.7 µM -17% | [9]; [16] -23% | [9]; at 11.0 µM -15% | [9]; at 33.0 µM 24% | [9]; [17] 34% | [9]; at 50.0 µM 43.4% | [15]; at 1.2 µM -16% | [15]; at 3.7 µM -16% | [15]; at 11.0 µM -19% | [15]; at 33.0 µM 21% | [10]; [16] -11% | [10]; [17] 27% | [10]; at 50.0 µM 60.2% | [11]; at 1.2 µM -11% | [11]; at 3.7 µM 10% | [11]; at 11.0 µM 0% | [11]; at 33.0 µM 20% | [12]; [16] 19% | [12]; [17] 40% | [12]; at 50.0 µM 27.5% | [13]; at 1.2 µM -7% | [13]; at 3.7 µM -14% | [13]; [16] -12% | [13]; at 11.0 µM -13% | [13]; at 33.0 µM 47% | [13]; at 50.0 µM 50.8% | [14]; at 1.2 µM 9% | [14]; at 3.7 µM 6% | [14]; at 11.0 µM 9% | [14]; at 33.0 µM 34% | [3]; [16] -22% | [3]; at 50.0 µM 48% | [4]; at 1.2 µM 15% | [4]; at 3.7 µM 16% | [4]; at 11.0 µM 14% | [4]; at 33.0 µM 62%
